Experimental data reported in PubChem BioAssay.

Test system: not listed separately
Assay: binders of probe aHhip on microarray, primary screen, stem cell growth factor project, biochemical, small-molecule microarray, fluorescence 635/667 (AID 1087);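 also: score merges spot fluorescence at 667nm with spot signal to noise ratio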
Settings: higher = more signal

SMILES	composite z-score
COc1ccc(NC(=O)O[C@H]2[C@H](OC(=O)Nc3ccccc3)[C@H](OC(=O)Nc3ccccc3)[C@@H](OC)O[C@@H]2CO)cc1	0.281
COCCOC(=O)N1C(=O)[C@@]2(c3ccccc31)[C@H](C(=O)N1CCN(c3ncccn3)CC1)[C@H]1C(=O)O[C@H](c3ccccc3)[C@H](c3ccccc3)N1[C@@H]2c1ccc(O)cc1	0.0523
CCCCO[C@H]1C[C@H]2C(I)=C[C@@H]1C(=O)[C@]21CO1	-0.236
COc1ccc(CN(C2=CC[C@@]3(C(N)=O)C(=O)C(Cl)=C(Cl)C(=O)[C@@]3(C#N)C2)S(=O)(=O)c2ccc(Br)cc2)cc1	0.0176
CCCCN1CC=CC23O[C@@H]4/C=C\CCC(C)OC(=O)C4[C@H]2C(=O)N(C(CO)C(C)C)[C@@H]3C1=O (some centres not stated)	-0.201
[N-]=[N+]=NCc1ccccc1C[C@]1(C(N)=O)N=C(c2ccc(OCCCO)cc2)O[C@H]1c1ccccc1	-0.201
C=CCNC(=O)[C@H]1[C@@H]2C(=O)O[C@@H](c3ccccc3)[C@@H](c3ccccc3)N2[C@@H](c2ccc(O)cc2)[C@]12C(=O)Nc1ccc(C#CC3(O)CCCCCC3)cc12	0.312
NCCCCCNC(=O)[C@@H]1C[C@@H]2C(=O)NCC(=O)N2[C@@H]1c1cccc(OCCO)c1	0.151

Test system: PRMT1 (protein arginine N-methyltransferase 1)
Assay: small molecules binding arginine methyltransferase PRMT1 – biochemical, small-molecule microarray, 635 nm fluorescence, primary screen (AID 1088);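 also: binding of Prmt1 protein to compounds spotted on small-molecule microarray slides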
Settings: higher = more signal

SMILES	composite z-score
COc1cc2c(cc1OC)CN(C(=O)[C@@H]1[C@H]3C(=O)O[C@H](c4ccccc4)[C@H](c4ccccc4)N3[C@H](c3ccc(OCCO)cc3)[C@@]13C(=O)Nc1ccc(C#CC4(O)CCCCCC4)cc13)CC2	1.54
C=C(/C(=C/C[C@H](OC(C)=O)c1cccc(OCCO)c1)c1cnc2ccccc2c1)C(C)C	0.684
OCCCC1=CC(c2ccc(CN3CCCC3)cc2)N(Cc2sc3ccccc3c2Cl)CC1 (configuration not stated)	1.2
CCOC(=O)C[C@H]1[C@H](OC(=O)c2ccccc2-c2ccccc2)[C@@H](NC(=O)C2CCCCC2)c2cc(OCCCO)ccc2N1C(=O)Cc1ccc(OC)cc1	0.143
CN1C(=O)C2C=CC(C(O)c3cccc4ccccc34)N(N3CCCCC3)C2C1=O (configuration not stated)	1.55
CC1=C([C@H](O)CCc2ccccc2)[C@H](CO)[C@@H]2C(=O)N(C)C(=O)[C@@H]2C1	0.958
O=C1O[C@@H](c2ccccc2)[C@@H](c2ccccc2)N2[C@@H](c3ccc(OCCO)cc3)[C@]3(C(=O)Nc4ccccc43)[C@@H](C(=O)O)[C@H]12	0.194
C=C(/C(=C/C[C@@H](OC(C)=O)c1cccc(OCCO)c1)c1cc(C(=O)OC)ccc1OC)C(C)C	1.07
CCOC(=O)C[C@H]1[C@H](OC(=O)c2cc3ccccc3oc2=O)[C@@H](NC(=O)c2ccc(-c3ccccc3)cc2)c2cc(OCCCO)ccc2N1C(=O)c1ccc2ccccc2n1	1.25
CC[C@H]1C2=C3C(CC[C@H]4C(OCc5ccc(F)cc5C(F)(F)F)OC[C@](C)([C@@H]34)N(C(=O)OC(C)(C)C)C2)C(COC)C1COC (some centres not stated)	-0.728
C=CCOC(=O)[C@H]1[C@@H]2C(=O)O[C@@H](c3ccccc3)[C@@H](c3ccccc3)N2[C@@H](c2ccc(OCCOC(=O)[C@H]3C[C@H]4C(=O)N[C@@H](CCCCNC(C)=O)C(=O)N4[C@H]3c3ccc(O)cc3)cc2)[C@]12C(=O)Nc1ccccc12	1.54
[N-]=[N+]=Nc1ccccc1[C@@H]1OC(c2ccc(OCCCO)cc2)=N[C@]1(Cc1ccccc1)C(=O)NCC(O)CO (some centres not stated)	1.55
COc1ccc(C(O)C2C=CC3C(=O)N(c4ccccc4)C(=O)C3N2Nc2ccc([N+](=O)[O-])cc2)cc1 (configuration not stated)	1.11
O=C1OCC=C[C@H]2OC34C=CCN(Cn5nnc6ccccc65)C(=O)[C@H]3N(CCCO)C(=O)[C@@H]4[C@@H]12 (some centres not stated)	-0.169
CCC[C@@H]1C[C@@]1(CCC)[C@@H](NC(=O)OCc1ccccc1)c1ccc(-c2ccccc2)cc1	-0.936
CC(C)(C)OC(=O)CC[C@@]1(C(=O)NCc2ccccc2)N=C(c2ccc(OCCCO)cc2)O[C@@H]1c1ccccc1N=[N+]=[N-]	1.56
COCCCNC(=O)[C@]1(CCS(=O)(=O)c2ccccc2)N=C(c2ccc(OCCCO)cc2)O[C@@H]1c1ccccc1CN=[N+]=[N-]	1.55
C=C(COC)/C(=C/C[C@H](OC(=O)c1ccncc1)c1ccccc1OCCO)c1cnc2ccccc2c1	1.54
O=C(NCC(F)(F)F)[C@@H]1c2ccccc2C(=O)N(Cc2cc(F)cc(C(F)(F)F)c2)[C@H]1c1ccc(CO)cc1	-0.264
